DPM-DC inhibit: S. pneumoniae DPM-DC inhibitors, primary screen, biochemical, PK/LDH-coupled NADH fluorescence | diphosphomevalonate decarboxylase (Streptococcus pneumoniae D39) | purified DPM-DC | calls only at 10 µM | 65,000 tested, 0.49% active | AID 556, 2006;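 active = the 320 compounds with the highest percent inhibition in the single-dose primary screen, excluding strongly autofluorescent ones, cut at about 32% in these data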;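 note: kinetic rate of NADH fluorescence loss reporting ADP formed by the decarboxylase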
A340 absorber: compound light absorbance at 340 nm, profiling panel, artefact control, biochemical, MLSMR library, data from PS, PMK, MK assays. 65,000 tested, under 10 active. fold change at 10 µM. compound absorbance at 340 nm, fold over control;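 active = at 10 µM dose, initial 340 nm absorbance at least 2 fold that of control wells; inactive = change under 2 fold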;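 note: initial absorbance extrapolated from kinetic A340 decline of NADH oxidation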
Autofluor 339: intrinsic fluorescence of library compounds, ex339/em460 – biochemical, MLSMR library, data from DPM-DC assay, artefact control, profiling panel. compound autofluorescence, ex339/em460 nm, NADH buffer; hits give high values; 1 = no-compound wells, NADH background. fluorescence fold increase at 10 µM. 65,000 tested, 5.5% active. AID 709, 2007;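 active = at 10 µM, mean starting fluorescence two-fold or more over control wells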;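 note: signal is the first read of a kinetic run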
NADH coupling: inhibitors of PK/LDH coupling enzymes, profiling panel, artefact control, biochemical, MLSMR library | coupled PK/LDH NADH assays, four targets | IC50, µM (titrated, usually from 10 µM), for the others: top-dose inhibition | AID 774, 2007 | 65,000 tested, 0.02% active;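 active = single-dose screening hits from any of four coupled enzyme assays that gave an IC50 when retested across doses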;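 note: the DPM-DC format reads NADH fluorescence rather than 340 nm absorbance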
Spn MK inh: S. pneumoniae MK inhibitors, primary screen, biochemical, PK/LDH-coupled NADH absorbance; inhibition, % at 10 µM; purified MK, PK/LDH-coupled NADH absorbance 340 nm; 65,000 tested, 0.48% active;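 active = ranked among the strongest by inhibition in the single 10 µM screen, a fixed top-ranked set picked for dose follow-up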
Spn PMK inh: S. pneumoniae PMK inhibitors, primary screen, biochemical, mevalonate pathway, pilot trial included; phosphomevalonate kinase (Streptococcus pneumoniae D39); purified PMK, PK/LDH-coupled NADH absorbance 340 nm; inhibition, % at 10 µM; 65,000 tested, 0.49% active;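 active = top-ranked compounds by inhibition in the single 10 µM screen, taking a fixed number of the strongest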;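 note: 0% = full reaction with DMSO carrier and 100% = background rate without enzyme reaction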
Starred values were filed as active, the others as inactive. Shown are actives, neighbours in structure and some others; about 6.8% of the full set was active somewhere.

Screening C/C=C(\C)CN1CCN(c2ccccc2F)CC1 returned DPM-DC inhibit inactive, A340 absorber 1.1, Autofluor 339 1.1, NADH coupling 17%, Spn MK inh 51* and Spn PMK inh 0.
CNC(=O)c1ccsc1NC(=O)c1ccc(Cl)s1 was read as DPM-DC inhibit inactive, A340 absorber 1.1, Autofluor 339 1.1, NADH coupling 5%, Spn MK inh 6 and Spn PMK inh 0.
Screening N#CC1=C2C=CC=CN2CC1=O returned A340 absorber 1, Autofluor 339 2.3*, NADH coupling 8%, Spn MK inh 6 and Spn PMK inh 9.
CCc1ccc(NC(=O)c2cnc3scc(C)n3c2=O)cc1 was read as DPM-DC inhibit active, A340 absorber 1.2, Autofluor 339 1.2, NADH coupling 26%, Spn MK inh 14 and Spn PMK inh 4.
`Cc1cc(Oc2ccccc2)nc(OCC#N)n1` gave DPM-DC inhibit inactive, A340 absorber 1.1, Autofluor 339 1.1, NADH coupling 6%, Spn MK inh 8 and Spn PMK inh 8.
For CCN(CC)CCCNc1oc(-c2cccc(Cl)c2)nc1C#N the results were A340 absorber 1, Autofluor 339 3*, NADH coupling 5%, Spn MK inh 15 and Spn PMK inh 16.
For C=CCc1cccc2cc(C(=O)N(CC)CC)c(=O)oc12 the results were DPM-DC inhibit inactive, A340 absorber 1.1, Autofluor 339 1.2, NADH coupling 1%, Spn MK inh 0 and Spn PMK inh 3.
For COc1ccc(-c2nc3c(=O)n(C)c(=O)[nH]c3n2CCc2ccccc2)cc1 the results were A340 absorber 1, Autofluor 339 3.9*, NADH coupling 5%, Spn MK inh 7 and Spn PMK inh 2.
For Cc1cc2c(c(N)n1)c(=O)oc1ccccc12 the results were A340 absorber 1.1, Autofluor 339 3.7*, NADH coupling 5%, Spn MK inh 5 and Spn PMK inh 5.
Screening CC(=O)c1ccc(NS(=O)(=O)c2cccc(C)c2)cc1 returned DPM-DC inhibit inactive, A340 absorber 1.2, Autofluor 339 1.2, NADH coupling 7%, Spn MK inh 16 and Spn PMK inh 3.
`CCCCCC(=O)Nc1cc(N(C)C)nc2ccccc12` gave A340 absorber 1.1, Autofluor 339 2.2*, NADH coupling 2%, Spn MK inh 0 and Spn PMK inh 4.
For CC(=O)NC(CCS(C)(=O)=O)C(=O)Nc1ccc(Oc2ccccc2)cc1 (centres undefined) the results were DPM-DC inhibit inactive, A340 absorber 1, Autofluor 339 1.1, NADH coupling 4%, Spn MK inh 0 and Spn PMK inh 13.
FC(F)(F)c1ccc(N2CCOCC2)c(Nc2nc3ccccc3n3cnnc23)c1 was read as DPM-DC inhibit inactive, A340 absorber 1, Autofluor 339 2.5*, NADH coupling 2%, Spn MK inh 4 and Spn PMK inh 2.
Screening Cc1nn(-c2ccc(C(=O)O)cc2)c(N)c1-c1ccccc1 returned DPM-DC inhibit inactive, A340 absorber 0.97, Autofluor 339 1.1, NADH coupling 6%, Spn MK inh 3 and Spn PMK inh 15.
`COc1ccc(-c2nnc(-c3ccc(N)cc3)o2)cc1` gave A340 absorber 1.1, Autofluor 339 2.9*, NADH coupling 2%, Spn MK inh 8 and Spn PMK inh 4.
CCN1CCc2c(C#N)c(N3CCCCC3)nc(N3CCOCC3)c2C1 was read as A340 absorber 1.1, Autofluor 339 2.3*, NADH coupling 6%, Spn MK inh 11 and Spn PMK inh 1.

Compound activity from PubChem BioAssay.
